The sample as a whole holds a higher share of hits than the screen did.
Tb PYK inh: blocks Trypanosoma brucei pyruvate kinase; Q57TT1; TbPYK enzyme, Kinase-Glo Plus ATP luminescence, 45 min; Potency, µM (highest dose often 76.8 µM), for inactives: top-dose activity, negative = inhibition, most hits filed as inhibitors; actives 0.12% (n = 410,000); note: potency is the fitted concentration of half-maximal effect; % is set by controls: 0 for no effect and ±100 for the full control effect; nearly all actives have a fitted effect of over 50% in size
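Luminescent Kinase-Glo Plus end-point after 45 min room-temperature reaction of T. brucei pyruvate kinase started with 130 uM ADP (final). Buffer TEA 50 mM pH 7.2 with KCl, MgCl2, BSA, Tween-20; titration-based qHTS with fitted concentration-effect curves.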
LmPK inh: inhibitors of Leishmania mexicana pyruvate kinase; Q27686; purified LmPK, Kinase-Glo ATP luminescence, 1 h; Potency, µM (top dose mostly 57.5 µM), for the others: at the top dose activity change, negative = inhibition, most hits filed as inhibitors; actives 0.37% (n = 290,000); AID 1721; note: potency is the fitted concentration of half-maximal effect; % is set by controls: 0 for no effect and ±100 for the full control effect
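Kinase-Glo luminescence read after 1 h RT reaction of 0.1 nM LmPK with 0.5 mM PEP and 0.1 mM ADP. Activity scaled between uninhibited and enzyme-free controls.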
CHX counter: counter-screen hit for Shiga toxin inhibitors, cycloheximide. AID 2314. actives 12% (n = 300,000). cell reporter, cycloheximide protein synthesis inhibition counterscreen. max response, %; in the data active = max response mostly above about 13%, no sharp cut-off; inactive = mostly below about 14%; note: read at 38.3 µM for the half of the compounds with a filed dose; 0% is about no effect
Giardia FBPA inh: inhibitors of Giardia lamblia fructose-1,6-bisphosphate aldolase. A8B2U2. purified Giardia FBPA. Potency, µM (series often up to 59.6 µM), without a hit: at the highest dose activity, negative = inhibition, usual class: inhibitors. actives 0.71% (n = 290,000). AID 2451; note: potency is the fitted concentration of half-maximal effect; % is set by controls: 0 for no effect and ±100 for the full control effect; nearly all actives have a fitted effect of over 55% in size
Target sequence (A8B2U2 whole entry, looked up): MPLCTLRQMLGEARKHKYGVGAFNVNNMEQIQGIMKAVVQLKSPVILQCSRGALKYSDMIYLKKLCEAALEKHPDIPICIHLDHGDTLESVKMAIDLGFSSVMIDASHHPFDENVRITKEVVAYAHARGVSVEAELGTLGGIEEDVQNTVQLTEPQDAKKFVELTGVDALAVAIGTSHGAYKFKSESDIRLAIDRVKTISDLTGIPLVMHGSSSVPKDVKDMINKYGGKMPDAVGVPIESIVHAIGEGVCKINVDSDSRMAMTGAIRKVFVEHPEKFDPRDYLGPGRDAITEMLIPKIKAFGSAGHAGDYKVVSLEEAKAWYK
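Giardia FBPA (40 nM reagent) was preincubated 10 min at RT with compound (up to 57.5 uM final), then substrate plus GAPDH/TPI/NAD/arsenate coupling system with diaphorase/resazurin was added; resorufin fluorescence (525/598 nm) was read after 20 min.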
Shiga toxin inh: blocks Shiga toxin action in Vero cells; Vero cells, Shiga toxin protein synthesis inhibition reporter; actives 9.2% (n = 290,000); inhibition, % at 38.7 µM; in the data active = inhibition mostly above about 28%, no sharp cut-off; inactive = mostly below about 43%; note: 0% is about no effect
Sm TGR block: blocks Schistosoma mansoni thioredoxin glutathione reductase; Q962Y6; purified TGR, DTNB reduction, TNB absorbance 405 nm; Potency, µM (top dose mostly 114 µM), for the others: at the highest dose activity change, negative = inhibition, most hits filed as inhibitors; actives 3% (n = 360,000); AID 485364; note: potency is the fitted concentration of half-maximal effect; % is set by controls: 0 for no effect and ±100 for the full control effect; nearly all actives have a fitted effect of over 60% in size
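TGR 20 nM + NADPH 100 uM (dispensed conc.), cpd preinc 15 min RT; start with NADPH (500 uM addition) then DTNB (15 mM addition). Kinetic TNB absorbance, 405 nm filter. Four-parameter Hill fit across titration.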
* hit, by the source's call; ? = inconclusive; / = no result given; [ ] = another dose, or the depositor's remark. Unless noted, calls come from the whole dose curve; as a rule, active = well fitted curve in the direction sought with a large enough effect; inconclusive = small, poorly fitted or top-dose-only effect, or another doubt; inactive = no such curve, though single readings can be large; an effect the other way counts as inactive or inconclusive.

SMILES	Tb PYK inh	LmPK inh	CHX counter	Giardia FBPA inh	Shiga toxin inh	Sm TGR block
O=S(=O)(Nc1ccc(N2CCCCC2)cc1)c1ccc(F)cc1F	-7%	0%	16*	-15%	21	?
O=C(/C=C/c1ccco1)N(Cc1ccc(Cl)cc1)C1CCS(=O)(=O)C1 (configuration not stated)	-3%	-4%	8	8%	42	3.2µM*
COc1ccc2c(c1)CCC/C2=N/OC(=O)c1ccccc1OC	-7%	15%	29*	-8%	41	-2%
CCOC(=O)NC(=O)CSc1nc(-c2ccc(C)c(C)c2)cn1-c1ccccc1	?	0%	63*	1%	131*	3%
COc1ccc(NC(=O)N(Cc2cc3cc(OC)c(OC)cc3[nH]c2=O)CC2CCCO2)cc1 (configuration not stated)	-8%	8%	12*	-2%	14	-1%
CC(NC(=O)C1=Cc2ccccc2OC1)c1ccccc1 (configuration not stated)	-2%	/	/	/	/	-15%
O=C(c1cnccn1)N1CCC2(CCN(Cc3ccccc3)CC2)CC1	2%	/	/	1%	/	/
Cc1ccc(O)c(-n2nc3ccccc3n2)c1	-12%	?	44*	1%	90*	-4%
O=C(CCl)N1CCN(S(=O)(=O)c2ccc3c(c2)CCC3)CC1	1%	/	/	/	/	5µM*
C/C=C\C=C/C(=O)Nc1cccc(C2=NOC3(C2)C[C@H](C(N)=O)N(C(=O)Cc2ccc([N+](=O)[O-])cc2)C3)c1 (some centres not stated)	?	7%	-4	-14%	2	1.1µM*
NC(Cc1cnc[nH]1)C(=O)Nc1ccc2ccccc2c1 (configuration not stated)	/	/	/	0%	/	/
Cc1cc(OCCN2CCOCC2)ccc1[N+](=O)[O-]	9%	-6%	10	-25%	17	-8%
Cc1ccc(C)c(Cn2c(=O)n(CC3CCC(C(=O)N4CCOCC4)CC3)c(=O)c3sccc32)c1 (configuration not stated)	1%	/	/	/	/	-7%
COc1ccc(CCC(=O)NCc2ccco2)cc1	-19%	3%	-3	3%	11	56µM*
CC1CCC(C(=O)O)NC1c1ccc(-c2ccco2)cc1 (configuration not stated)	/	/	/	0%[12.9 µM]	/	/
N#C/C(=C\c1ccc(N2CCCCC2)c([N+](=O)[O-])c1)c1nn(-c2ccccc2)c(N)c1C#N	-15%	3%	-2	0%	-12	-6%
COc1ccc(C2C(C(C)=O)=C(C)Nc3ncnn32)cc1 (configuration not stated)	-3%	-3%	-3	-7%	-7	35µM*
CSc1nsc(SCC(=O)Nc2cccc(C(C)=O)c2)n1	-8%	-4%	9	0%	26	-2%
COc1ccc(NC(=S)Nn2cnnc2)c(OC)c1	-22%	-6%	1	/	-15	8%
O=C(Nc1cccc(Br)c1)N1CCC(CN2CCCCCC2)CC1	-5%	/	/	/	/	-32%
Cc1ccc(NC(=O)c2ccco2)cc1C	?	?	37*	-2%	84*	2%
Cc1cc2cc(CCNC(=O)c3ccc(Br)o3)c(=O)[nH]c2cc1C	-20%	3%	2	-11%	-11	35µM*
CCOC(=O)C1=CN(Cc2cccc(-c3ccc(F)cc3)c2)S(=O)(=O)N(C)C1C (configuration not stated)	3%	/	/	/	/	/
CCOc1ccc2oc(=O)cc(CN3CCN(C(=O)c4cccc(F)c4)CC3)c2c1	-3%	/	/	/	/	-17%
O=C(Nc1cccnc1)c1cccc(-c2cc3ccccc3oc2=O)c1	0%	4%	12	5%	23	/
SMILES	Tb PYK inh	LmPK inh	CHX counter	Giardia FBPA inh	Shiga toxin inh	Sm TGR block
COc1ccccc1CC(=O)O/N=C(\N)c1ccccn1	0%	-1%	42*	0%	92*	18%
Cc1ccc(NNC(=O)c2ccno2)cc1C	0%	2%	-4	-12%	-3	50µM*
O=C(/C=C\Nc1ccc(Cl)cn1)c1ccc(Br)cc1	-4%	0%	14	3%	36	/
O=C(CN1CCc2ccccc2C1)Nc1ccc(Br)cc1	/	10%	15	6%	18	1%
Cc1ccc(S(=O)(=O)Cn2nnnc2CN(Cc2ccco2)Cc2cccs2)cc1	4%	7%	-4	-8%	11	45µM*
CC(=O)N1CCC2(CC1)C(C#N)=C(N)OC1=C2C(=O)CC(C)(C)C1	4%	-3%	6	-3%	-18	-8%
COc1ccc(NC(=O)NNC(=O)c2ccc3ccccc3c2)cc1OC	2%	-8%	-3	/	-34	-8%
O=C(NCc1ccccc1)c1ccc(Br)o1	-1%	2%	6	-3%	-14	-11%
O=C(O)COc1ccc(/C=C/C(=O)c2ccc3ccccc3c2)cc1	1%	6%	14	-1%	20	0%
Cc1ccc(-n2c(-c3ccncc3)n[nH]c2=S)cc1	?	16µM*	31*	-18%	168*	14%
CC(/C=C/c1ccccc1F)=N\NC(=O)c1ccccc1	2%	-5%	55*	-28%	160*	0%
O=C(Nc1ncc([N+](=O)[O-])s1)c1cccc([N+](=O)[O-])c1	-16%	13µM*	43*	?	105*	2%
O=C(Nc1nnc(S(=O)(=O)N2CCOCC2)s1)c1ccccc1	-29%	-1%	11*	-27%	22	-22%
COc1cc(/C=N/NC(N)=S)ccc1OCc1ccc(C)cc1	1%	6%	30*	0%	66*	0%
O=C(CSc1nccn1Cc1ccc(Cl)cc1)Nc1ccc2c(c1)OCO2	0%	/	/	/	/	5%
CCOC(=O)c1sc(Nc2nc(C)cc(C)n2)nc1C	1%	-16%	2	2%	-3	9%
CCOC(=O)c1c(C)n(Cc2ccc(F)cc2)c2ccc(O)cc12	?	18µM*	12	-12%	-14	-24%
COc1cc(CNCc2cccnc2)ccc1OCc1ccccc1	-1%	-6%	36*	-2%	76*	-7%
O=C(NNC(=O)c1cccc(C(F)(F)F)c1)c1ccncc1	0%	-4%	5	-14%	10	-2%
CC1CC=CC2C1C(=O)N(Cc1ccccc1)C2c1ccc(-c2ccc(F)cc2)cc1F (configuration not stated)	/	/	-4	-3%	15	/
CCN(CC)c1ccc(C(=O)Nc2ccccc2)cc1[N+](=O)[O-]	5%	-1%	37*	-24%	67*	8%

Screening data: PubChem BioAssay, National Center for Advancing Translational Sciences (NCATS)
